RORgamma inh: inhibitors of mouse ROR gamma transcriptional activity | 310,000 compounds, 5.4% hits | Potency, µM (doses to about 53.6 µM), most hits filed as inhibitors | Drosophila S2 Gal4-RORgamma UAS-luciferase reporter, 20 h | P51450; further: nearly all actives have a fitted effect of over 60% in size
Target sequence (P51450 whole entry, looked up, the tested form may be a part): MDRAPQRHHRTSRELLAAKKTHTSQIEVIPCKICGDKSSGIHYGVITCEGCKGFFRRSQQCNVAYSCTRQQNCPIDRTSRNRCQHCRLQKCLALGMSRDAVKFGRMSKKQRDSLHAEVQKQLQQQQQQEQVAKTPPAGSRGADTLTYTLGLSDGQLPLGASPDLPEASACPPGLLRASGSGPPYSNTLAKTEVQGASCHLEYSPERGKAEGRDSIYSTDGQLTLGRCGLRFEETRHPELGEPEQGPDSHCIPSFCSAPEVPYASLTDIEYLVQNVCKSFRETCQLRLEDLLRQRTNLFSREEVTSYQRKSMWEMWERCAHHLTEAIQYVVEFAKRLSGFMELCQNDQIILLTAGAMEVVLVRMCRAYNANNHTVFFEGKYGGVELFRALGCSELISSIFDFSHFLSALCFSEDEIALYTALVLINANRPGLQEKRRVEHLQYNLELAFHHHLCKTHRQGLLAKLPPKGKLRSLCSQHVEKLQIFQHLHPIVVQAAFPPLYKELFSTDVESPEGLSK
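Using a luciferase readout, inhibitors were identified by reduced reporter activity in Drosophila cells coexpressing a copper-inducible Gal4–ROR gamma fusion and UAS-driven Photinus luciferase, incubated 20 hr after 700 uM copper sulfate.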
Gal4-VP16 FLuc: inhibits Gal4-VP16 luciferase reporter, ROR gamma counter-screen | Potency, µM (series often up to 53.6 µM), actives largely listed as inhibitors | 310,000 compounds, 3.5% hits | AID 2546 | Drosophila S2 Gal4-VP16 UAS-luciferase, luminescence, 20 h;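 further: Gal4-VP16 expression switched on by copper sulfate through the metallothionein promoter; nearly all actives have a fitted effect of over 50% in size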
MCF10A rerep: DNA re-replication induction in MCF 10a cells; AID 624296; Potency, µM (series often up to 46.1 µM), usual class: activators; MCF 10A DNA re-replication, Hoechst nuclear intensity, 48 h; 350,000 compounds, 2.9% hits; further: nearly all actives have a fitted effect of over 50% in size
IL1B secr inh: inflammasome signaling inhibition, IL-1 beta readout. 360,000 compounds, 4.7% hits. activity change, % at 57.5 µM. AID 743279. THP-1 LPS/ATP IL-1B secretion, AlphaLISA, 16 h; hits give low values; in the data active means activity change below about -50%; inconclusive means mostly about -30% to -49%
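Secreted IL-1B measured by AlphaLISA bead assay after 16 h compound exposure of THP-1 cells; compounds (final up to 57.5 uM) added 1 h before LPS (250 ng/mL) and ATP (1.25 mM) stimulation; lower signal means less secretion.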
SW480 rerep: DNA re-replication induction in SW480 cells. SW480 DNA re-replication, Hoechst DNA content imaging, 48 h. Potency, µM (series often up to 46.1 µM), most hits filed as activators. 340,000 compounds, 1.8% hits; further: nearly all actives have a fitted effect of over 55% in size
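Per well, 250 cells were exposed to pinned compound for 48 hr. Nuclear DNA was visualised with Hoechst (40 min, 37 C) and total object intensity recorded by fluorescence scanning.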
Hits are given with their value; [ ] = dose if it differs, or a comment. Most compounds without a hit are left out; they make up all but 11% or so of the library. Unless noted, the call rests on the fitted dose curve; in most records, active means well fitted curve in the direction sought with a large enough effect; inconclusive means small, poorly fitted or top-dose-only effect, or another doubt; inactive means no such curve, though single readings can be large; an effect the other way counts as inactive or inconclusive.

How did CCCCCc1cc(=O)oc2c(C(CCN3CCCC3)c3ccc(N(C)C)cc3)c(OC)cc(OC)c12 (configuration not stated) do in these assays?
RORgamma inh: inconclusive; Gal4-VP16 FLuc: inactive; MCF10A rerep: inactive; IL1B secr inh: -76; SW480 rerep: inactive

Results for O=C(NC1CCN(Cc2ccccc2)CC1)c1cn(-c2ccccc2)nc1-c1cccnc1 ?
MCF10A rerep: inactive; IL1B secr inh: -91; SW480 rerep: inactive

How did COc1ccc(NC(=S)N(Cc2cccnc2)Cc2ccco2)cc1 do in these assays?
RORgamma inh: inactive; Gal4-VP16 FLuc: inactive; MCF10A rerep: inactive; IL1B secr inh: inactive; SW480 rerep: inactive

What do the screens show for `Cc1cc(SCc2ccc(Cl)cc2Cl)nc(=O)[nH]1`?
RORgamma inh: inactive; Gal4-VP16 FLuc: inactive; MCF10A rerep: 9.2µM; IL1B secr inh: inactive; SW480 rerep: inconclusive

Results for Cn1c(C(=O)N2CCCC(Nc3ccc(F)cc3)C2)cc2ccccc21 (configuration not stated) ?
RORgamma inh: inactive; Gal4-VP16 FLuc: inactive; MCF10A rerep: inactive; IL1B secr inh: inactive; SW480 rerep: inactive

Results for Cc1noc(C)c1COc1ccc(CC(=O)NCc2ccccc2)cc1 ?
RORgamma inh: inactive; Gal4-VP16 FLuc: inactive; MCF10A rerep: 5.8µM; IL1B secr inh: inactive; SW480 rerep: inconclusive

Results for CCOC(=O)c1c(NC(=O)COC(=O)c2ccc([N+](=O)[O-])cc2)sc(C(=O)N(C)C)c1C ?
MCF10A rerep: inactive; IL1B secr inh: inactive; SW480 rerep: inactive

Results for O=C1NC[C@@H](CCCCN2CCN(CC3CCCCC3)C(=O)C2=O)N(CCC2CCCCC2)C1=O ?
IL1B secr inh: inactive

What do the screens show for `Cc1cc(NC(=O)c2ccc(F)cc2)n(-c2ccccn2)n1`?
RORgamma inh: inactive; Gal4-VP16 FLuc: inactive; MCF10A rerep: inactive; IL1B secr inh: -68.0; SW480 rerep: inactive

Results for COc1ccc(OCc2nc3ccc(S(=O)(=O)Nc4ccccc4Cl)cc3[nH]2)cc1 ?
RORgamma inh: inconclusive; Gal4-VP16 FLuc: inactive; MCF10A rerep: inconclusive; IL1B secr inh: -51.0; SW480 rerep: inactive

How did N[C@@H]1CCN(O)C1=O do in these assays?
RORgamma inh: inactive; Gal4-VP16 FLuc: inactive

How did COc1ccccc1C1SCCN1S(C)(=O)=O (configuration not stated) do in these assays?
RORgamma inh: inactive; Gal4-VP16 FLuc: inactive; MCF10A rerep: inactive; IL1B secr inh: inactive; SW480 rerep: inactive

What do the screens show for `CCn1c(=O)c(C(=O)NNC(=O)c2ccccc2Br)c(O)c2ccccc21`?
RORgamma inh: inconclusive; Gal4-VP16 FLuc: inconclusive; MCF10A rerep: inactive; IL1B secr inh: inactive; SW480 rerep: inactive

How did Fc1ccccc1C1c2cccn2CCN1C(=S)Nc1ccc(Br)cc1 (configuration not stated) do in these assays?
RORgamma inh: inconclusive; Gal4-VP16 FLuc: inactive; MCF10A rerep: inactive; IL1B secr inh: -85.7; SW480 rerep: inconclusive

Results for Cc1ccc(-n2ncc3c(NNC(=O)c4ccco4)ncnc32)c(C)c1 ?
RORgamma inh: 11.2µM; Gal4-VP16 FLuc: inconclusive; MCF10A rerep: inactive; IL1B secr inh: inactive; SW480 rerep: inactive

How did N#CCSc1nc2ccccc2c2nc3ccccc3n12 do in these assays?
RORgamma inh: inactive; Gal4-VP16 FLuc: inactive; MCF10A rerep: 9.2µM; IL1B secr inh: -89; SW480 rerep: inactive

How did COc1ccc(CN(C)C(=O)[C@H]2O[C@@H](n3ccc(N)nc3=O)[C@H](O)[C@@H]2O)cc1OC do in these assays?
IL1B secr inh: inactive

Results for O=C(/C=C/c1ccc(OC(F)F)cc1)Nc1cccc(S(=O)(=O)NC2=NCCCCC2)c1 ?
RORgamma inh: inconclusive; Gal4-VP16 FLuc: inconclusive; MCF10A rerep: inconclusive; IL1B secr inh: -81; SW480 rerep: inactive

How did O=C(O)c1cc2nc(-c3cccs3)cc(C(F)(F)F)n2n1 do in these assays?
RORgamma inh: inactive; Gal4-VP16 FLuc: inactive; MCF10A rerep: inactive; IL1B secr inh: inactive; SW480 rerep: inconclusive

Results for O=C(Nc1nc(-c2ccccc2)cs1)C1COc2ccccc2O1 (configuration not stated) ?
RORgamma inh: inactive; Gal4-VP16 FLuc: inactive; MCF10A rerep: inactive; IL1B secr inh: inactive; SW480 rerep: inactive

How did O=C(O)c1ccc(NC(=S)N2CCCCC2)cc1 do in these assays?
RORgamma inh: inactive; Gal4-VP16 FLuc: inactive; MCF10A rerep: inactive; IL1B secr inh: inactive; SW480 rerep: inactive

How did CCOC(=O)[C@]12CCC=C1N(Cc1ccc(Cl)cc1Cl)C(=O)[C@H](CC(=O)NCC13CC4CC(CC(C4)C1)C3)C2 do in these assays?
IL1B secr inh: inactive

What do the screens show for `CCCCCCSc1cc(-c2nc3cnccn3c2NCCCC)ccc1OC`?
MCF10A rerep: 15µM; IL1B secr inh: inconclusive; SW480 rerep: inconclusive

Results for CC(C)=CC(=O)O[C@@H]1Cc2cc3ccc(=O)oc3cc2OC1(C)C ?
MCF10A rerep: inactive; IL1B secr inh: inactive; SW480 rerep: inactive

How did CCOC(=O)C(C(=O)OCC)C(Nc1ccccc1)c1ccccc1 (configuration not stated) do in these assays?
RORgamma inh: inactive; Gal4-VP16 FLuc: inactive; MCF10A rerep: 20.6µM; IL1B secr inh: inactive; SW480 rerep: inactive

Results for Cc1ccc(-c2cc(N)n(-c3ccccc3)n2)cc1 ?
RORgamma inh: inactive; Gal4-VP16 FLuc: inactive; MCF10A rerep: inactive; IL1B secr inh: inconclusive; SW480 rerep: inactive

How did CSCc1cc(N(C)C)nc(SCc2ccc(Cl)c(Cl)c2)n1 do in these assays?
RORgamma inh: 11µM; Gal4-VP16 FLuc: inconclusive; MCF10A rerep: inactive; IL1B secr inh: inactive; SW480 rerep: inactive

What do the screens show for `CNC(=S)NN=C(C)c1ccc(OC)cc1O`?
MCF10A rerep: inconclusive; IL1B secr inh: -75.8; SW480 rerep: inconclusive

Results for CNc1cncc(-c2cc(OC)ccc2OC)n1 ?
IL1B secr inh: inactive

How did CCCn1c(=N)c(S(=O)(=O)c2ccc(F)cc2)cc2c(=O)n3cccc(C)c3nc21 do in these assays?
RORgamma inh: inactive; Gal4-VP16 FLuc: inactive; MCF10A rerep: 5.2µM; IL1B secr inh: inactive; SW480 rerep: inconclusive

What do the screens show for `CCOC(=O)C1=C(C)N(C)C(=S)NC1c1ccc(Cl)cc1` (configuration not stated)?
RORgamma inh: inconclusive; Gal4-VP16 FLuc: 3.5µM; MCF10A rerep: inactive; IL1B secr inh: inactive; SW480 rerep: inactive

How did COc1cc(/C=C2/SC(=S)N(CC(=O)NNC(=O)c3ccc(F)cc3)C2=O)cc(OC)c1OC do in these assays?
IL1B secr inh: inactive

Results for [O]=[Bi][O]C(=O)[O][Bi]=[O] ?
RORgamma inh: inactive[10 µM]; Gal4-VP16 FLuc: inactive; MCF10A rerep: inactive; SW480 rerep: inactive

Results for COc1ccc(Nc2nnc(SC(C(=O)Nc3cc(C)ccc3C)c3ccccc3)s2)cc1 (configuration not stated) ?
RORgamma inh: inactive; Gal4-VP16 FLuc: inactive; MCF10A rerep: inconclusive; IL1B secr inh: inactive; SW480 rerep: inactive

Results for COCCNC(=S)Nc1ccccc1Cc1ccccc1 ?
RORgamma inh: 3.5µM; Gal4-VP16 FLuc: 10µM; MCF10A rerep: inactive; IL1B secr inh: inactive; SW480 rerep: inactive

Results for CN1/C(=C\C(=O)C[n+]2cccc(Br)c2)C(C)(C)c2ccccc21 ?
RORgamma inh: inactive; Gal4-VP16 FLuc: 13µM; MCF10A rerep: inactive; IL1B secr inh: inactive; SW480 rerep: inactive

Screening results: PubChem BioAssay, National Center for Advancing Translational Sciences (NCATS)
